# HP1b chromo inh – HP1-beta chromodomain-methylated histone interaction inhibition; P83916; AlphaScreen HP1-beta / biotin-H3K9me3 peptide binding; Potency, µM (doses to about 114 µM), for the others: at the highest dose activity change, negative = inhibition, actives largely listed as inhibitors; 390,000 tested, 0.56% active; AID 540317; also: nearly all actives have a fitted effect of over 70% in size
# Target sequence (P83916 whole entry, looked up): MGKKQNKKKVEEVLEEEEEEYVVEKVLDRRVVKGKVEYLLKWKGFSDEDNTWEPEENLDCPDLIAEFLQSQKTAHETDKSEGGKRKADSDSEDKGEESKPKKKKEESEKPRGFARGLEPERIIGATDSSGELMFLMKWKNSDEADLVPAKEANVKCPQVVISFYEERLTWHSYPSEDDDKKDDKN
#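 HP1-beta protein (50 nM final) preincubated 30 min at room temperature with biotinylated H3(1-18)K9me3 peptide (50 nM) in PBS pH 7.4, 0.01% Tween-20, then compound added for 30 min. AlphaScreen streptavidin donor/nickel chelate acceptor beads (10 ug/mL final), 30 min dark, luminescence read.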
# JMJD2A Tudor – blocks the human JMJD2A Tudor domain. 390,000 tested, 4.4% active. Potency, µM (top dose mostly 114 µM), without a hit: top-dose activity change, negative = inhibition, hits mostly inhibitors. O75164. AID 504339. AlphaScreen JMJD2A-Tudor / H3K4me3 peptide binding; also: % is scaled to controls: 0 for no effect and ±100 for the full control effect; nearly all actives have a fitted effect of over 50% in size
# Sfp PPTase inh – blocks B. subtilis Sfp PPTase activity; Q9F4F7; Biochemical Sfp PPTase activity, qHTS; Potency, µM, for inactives: largest response in the series, negative = inhibition, usual class: inhibitors; 310,000 tested, 3.5% active;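 also: the enzyme is Sfp with the accession as filed and its product quenches rhodamine fluorescence; 0% = enzyme reaction without inhibitor and -100% = no enzyme wells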
#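 Compounds were incubated with enzyme (final 15 nM) for 15 min at room temperature before substrate addition started the reaction. Fluorescence at 525 nm excitation, 598 nm emission was recorded immediately and after 30 minutes.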
# L3MBTL1 inh – L3MBTL1 (human) inhibition; Potency, µM (titrated, usually from 57.1 µM), without a hit: at the top dose activity, negative = inhibition, usual class: inhibitors; AID 485360; Q9Y468; AlphaScreen L3MBTL1–H3K9me1 peptide binding; 230,000 tested, 0.66% active; also: % is scaled to controls: 0 for no effect and ±100 for the full control effect; nearly all actives have a fitted effect of over 60% in size
#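 L3MBTL1 (50 nM) pre-complexed 30 min with biotinylated H3(1-15)K9me1 peptide (75 nM), then compounds added for 30 min at room temperature; AlphaScreen streptavidin donor/nickel chelate acceptor beads (10 ug/mL final) read after 30 min dark incubation.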
# G9a inh – blocks human histone lysine methyltransferase G9a | AID 504332 | G9a H3K9 monomethylation, AlphaScreen, 2 h | Q96KQ7 | 350,000 tested, 8.8% active | Potency, µM (titrated, usually from 102 µM), without a hit: top-dose activity, negative = inhibition, most hits filed as inhibitors; also: % is scaled to controls: 0 for no effect and ±100 for the full control effect; nearly all actives have a fitted effect of over 75% in size
# Target sequence (Q96KQ7 913-1193 limits assumed): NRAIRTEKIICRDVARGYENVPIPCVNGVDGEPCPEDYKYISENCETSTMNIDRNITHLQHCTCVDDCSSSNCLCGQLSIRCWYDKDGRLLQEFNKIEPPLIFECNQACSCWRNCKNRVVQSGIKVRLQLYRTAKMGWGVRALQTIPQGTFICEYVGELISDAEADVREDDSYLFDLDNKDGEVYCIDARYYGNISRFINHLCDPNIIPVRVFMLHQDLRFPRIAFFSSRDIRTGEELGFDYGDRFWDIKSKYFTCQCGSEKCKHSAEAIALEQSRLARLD
#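 Chemiluminescent proximity detection of H3K9 monomethylation, read after 10 min bead incubation in the dark. Reaction: 20 nM G9a, 500 nM biotin-H3K9 peptide, 20 uM SAM cofactor, 2 h, room temperature, following 15 min enzyme-compound preincubation.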
# BAZ2B inh – blocks human BAZ2B; AID 504333; Potency, µM (highest dose often 114 µM), inactives show top-dose activity change, negative = inhibition, actives largely listed as inhibitors; AlphaScreen BAZ2B-H3K14Ac peptide displacement; Q9UIF8; 360,000 tested, 4.4% active; also: % is scaled to controls: 0 for no effect and ±100 for the full control effect; nearly all actives have a fitted effect of over 60% in size
#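 Complex of BAZ2B and biotin-H3K14Ac (50 nM apiece) forms over 30 min at RT, then faces library compounds up to 110 uM for another 30 min; AlphaScreen beads added, 20 min dark incubation, luminescence read.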
# * = called active by the depositor; ? = inconclusive; nt = no result shown; [ ] = dose if it differs, or a comment. Most compounds without a hit are left out; they make up all but 12% or so of the library. Calls follow the shape of the dose curve; as a rule, active = well fitted curve in the direction sought with a large enough effect; inconclusive = small, poorly fitted or top-dose-only effect, or another doubt; inactive = no such curve, though single readings can be large; an effect the other way counts as inactive or inconclusive. Potency is read from the fitted curve at half-maximal effect.
SMILES,HP1b chromo inh,JMJD2A Tudor,Sfp PPTase inh,L3MBTL1 inh,G9a inh,BAZ2B inh
CCn1c(SCC(=O)N2CCN(c3ccccc3)CC2)nnc1-c1ccncc1,nt,nt,-5.9%,9.3%,1.78µM*,9.5%
CCc1c(C)sc(NC(=O)c2cc(-c3ccco3)on2)c1C#N,-13.8%,-18.6%,?,-2.4%,12.6µM*,-0.7%
Cc1ccc(C2=NNC(=Nc3ccc(F)cc3)SC2)cc1,?,?,?,-8.2%,?,?
CCOCCCNC(=O)Cn1nc(C)n2c(cc3cc(C)ccc32)c1=O,11.4%,-17.1%,nt,nt,3.8%[59 µM],4.2%
CCc1ccc(NC(=O)Cn2c(=O)n(CCc3ccccc3)c(=O)c3sc4ccccc4c32)cc1,14.6%,-9.3%,nt,nt,-1.3%[59 µM],-11.3%
COc1ccc(-c2sc(Nc3ccccc3)n[n+]2-c2ccc(F)cc2)c(OC)c1OC,23.5%,-32.4%,5.8%,-2.6%,?,-22.0%[57.1 µM]
CN1CCS/C1=C/C=C1\SC(=S)N(CC(=O)O)C1=O,-4.0%,?,?,?,44.7µM*,50.1µM*
CCN1CCN(CC(=O)N2CCCC(C(=O)c3ccc(Oc4ccccc4)cc3)C2)CC1 (stereo unspecified),14.4%,-25.4%,-20.1%,?,35.5µM*,50.1µM*
C/C(=N\Nc1ccc(C(F)(F)F)cc1[N+](=O)[O-])C(C)C,39.8µM*,?,2.5%,-18.8%,11.2µM*,10µM*
COC(=O)c1cc(NC(=O)c2cc3sccc3n2Cc2ccc(Cl)cc2)cc(C(=O)OC)c1,18.0%,-28.8%,nt,nt,-28.0%[59 µM],-20.3%
COc1ccc(NC(=O)Nc2sc(=S)n(C)c2C)cc1,-22.4%,-15.8%,20µM*,-12.0%,50.1µM*,-37.1%
Cc1ccc(C2=NN(C(=O)CCC(=O)O)C(c3cn(-c4ccccc4)nc3-c3ccc(C)cc3)C2)cc1 (stereo unspecified),-0.9%,50.1µM*,89.1µM*,nt,?,nt
CCc1ccc(CNC(=O)CCc2c(C)nn(-c3ccc(N4CCCCC4)nn3)c2C)cc1,13.1%,-23.3%,nt,nt,-3.1%[59 µM],-23.6%
COc1ccccc1Nc1ccc(C(=O)O)cc1[N+](=O)[O-],9.5%,-28.4%,13.7%,nt,?,-33.9%
CN1C(=O)c2c(sc3c2CC(C)(C)SC3)N2CCN=C12,26.2%,-13.8%,?,-5.2%,?,-24.5%
CC(=O)c1cccc(N=Nc2c(C)[nH]c3ccccc23)c1,-30.9%,?,-3.1%,-27.2%,10µM*,35.5µM*
Cc1ccc(C2(O)CN(c3ccccc3C)C3=[N+]2CCS3)cc1 (stereo unspecified),33.5%,-20.1%,-17.7%,9.8%,31.6µM*,-9.0%
O=C(CSc1ncccn1)N1CCN(C(c2ccccc2)c2ccccc2)CC1,-0.9%,-19.2%,-0.7%,nt,5.62µM*,-6.8%
O=C(NNc1ccccc1F)C1CCC1,61.3%,-12.6%,-3.5%,2.9%,50.1µM*,-5.3%
Cc1ccc(OCCN2CCN(CC(O)Cn3c4ccccc4c4ccccc43)CC2)cc1 (stereo unspecified),nt,nt,44.7µM*,?,8.91µM*,20µM*
Cc1cc(C)c(OCC(=O)OCCNC(=O)c2cccnc2)c(C)c1,18.9%,-23.1%,2.3%,7.7%,25.1µM*,?
CCCCC(=O)c1ccc(OC(=O)c2ccc([N+](=O)[O-])cc2)cc1,?,50.1µM*,nt,nt,nt,nt
CC1CCN(C(=O)CSc2nnc(NC(=O)Nc3ccccc3)s2)CC1,54.9%,-22.1%,nt,nt,12.6µM*,-3.4%
COCCN(C(=O)CCl)C(C(=O)NC1CCCCC1)c1ccccc1C (stereo unspecified),37.5%,-10.1%,6.8%,12.5%,2.2%[59 µM],7.1%
Cc1ccc(N=Nc2c(C)[nH][nH]c2=O)c(C)c1,-24.3%,?,3.2%,nt,?,?
SMILES,HP1b chromo inh,JMJD2A Tudor,Sfp PPTase inh,L3MBTL1 inh,G9a inh,BAZ2B inh
Cc1cccc2sc(NC(=O)C3CCN(S(=O)(=O)c4cc([N+](=O)[O-])ccc4Cl)CC3)nc12,?,14.1µM*,-11.5%,?,7.94µM*,?
CC(SC(=S)N1CCOCC1)C(=O)O (stereo unspecified),15.2%,-21.3%,5.2%,nt,-1.2%[12.7 µM],25.1µM*
O=C(CNC(=O)c1ccc(F)cc1)OCc1cc(=O)n2nc(C3CC3)sc2n1,-5.4%,?,nt,nt,1.2%[59 µM],-3.3%
S=C(c1ccc(-c2ccc(Cl)cc2Cl)o1)N1CCCC1,?,50.1µM*,14.1µM*,18.9%,nt,-14.0%
Cc1ccc(OCc2nc(C#N)c(NCc3ccco3)o2)cc1,-9.2%,?,-7.4%,nt,50.1µM*,35.5µM*
N#Cc1cccc(S(=O)(=O)N2CCN(c3nc(-c4cccs4)nc4ccccc34)CC2)c1,29.8%,-10.2%,nt,nt,nt,nt
CC(C)(C)n1cnc2cc(NCc3ccccc3O)ccc21,-12.1%,-35.3%,-2.1%,nt,-7.4%,?
C=C(C)C(=O)OCCOC(=O)C(=C)C,nt,nt,-0.9%,nt,nt,nt
CCOC(=O)c1cc(=O)c2ccc(OCC(=O)Nc3ccccc3)cc2o1,13.3%,-12.2%,-9.3%,-1.4%,17.3%,-17.2%
C/C(=N\Nc1nc(-c2ccccc2)cs1)c1cccs1,-30.6%,?,56.2µM*,-22.4%,5.01µM*,39.8µM*
O=C(NCc1ccccn1)C1CCC(=O)N1C1CCCC1 (stereo unspecified),20.0%,79.4µM*,nt,nt,nt,nt
N#Cc1nc(Cc2ccccc2)oc1NCCN1CCOCC1,12.3%,-12.8%,12.9%,-3.3%,?,-4.9%
Cc1ccc(-c2nn(CC(=O)NC3CCCCC3)c3c2cnc2ccccc23)cc1,-11.9%,-27.7%,nt,nt,12.4%[59 µM],-11.3%
Cc1[nH]c2ccccc2c1-c1csc(NC(=O)CN2CCOCC2)n1,17.4%,?,0.5%,-6.8%[11.4 µM],35.5µM*,79.4µM*
Cc1cccc(-c2nsc(SCC(=O)Nc3cc(C)on3)n2)c1,3.2%,-5.1%,1.7%,-1.5%,?,-2.2%
CC(C)(C)OC(=O)N1CCC(c2c(C(=O)Nc3ccc4c(c3)OCCO4)cnn2-c2ccccc2)CC1,6.3%,-33.0%,nt,nt,?,-8.3%[57.1 µM]
COc1ccc(C2CC(c3ccccc3)=NN2S(=O)(=O)c2ccccc2)cc1 (stereo unspecified),32.3%,-17.2%,3.6%,2.1%,nt,-3.7%
O=C(NCc1ccc(Cl)cc1)C1CCN(S(=O)(=O)c2cc([N+](=O)[O-])ccc2Cl)CC1,17.8%,3.0%,-28.6%,-3.0%,44.7µM*,9.1%
CN(CC(=O)Nc1ccc(N2CCOCC2)cc1)C(=O)Cc1ccccc1,18.7%,-2.1%,nt,0.4%,-3.9%[12.7 µM],5.3%
CCOc1ccc(CCNC(=O)CSC(=S)N2CCCC2)cc1OCC,-4.6%,?,nt,-1.3%,39.8µM*,6.6%
COc1cc(C(=O)O)nc2ccccc12,-10.2%,12.6µM*,63.1µM*,-10.1%,12.4%[2.33 µM],39.8µM*

# Screens as filed in PubChem BioAssay.
